# Most compounds without a hit are left out; they make up all but 1.2% or so of the library.
# RAD54 inh: inhibitors of human RAD54 branch migration, primary screen, biochemical, fluorescence, single point; RAD54 Holliday junction branch migration, FAM/BHQ fluorescence; inhibition, % at 10.4 µM; hit rate 0.14% among 360,000;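 active = mean normalized replicate activity at least 40 and at least half of replicates scoring 40 or more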;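 also: inhibitors cause a drop in the FAM fluorescence signal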
# Target sequence (Q92698 whole entry, looked up): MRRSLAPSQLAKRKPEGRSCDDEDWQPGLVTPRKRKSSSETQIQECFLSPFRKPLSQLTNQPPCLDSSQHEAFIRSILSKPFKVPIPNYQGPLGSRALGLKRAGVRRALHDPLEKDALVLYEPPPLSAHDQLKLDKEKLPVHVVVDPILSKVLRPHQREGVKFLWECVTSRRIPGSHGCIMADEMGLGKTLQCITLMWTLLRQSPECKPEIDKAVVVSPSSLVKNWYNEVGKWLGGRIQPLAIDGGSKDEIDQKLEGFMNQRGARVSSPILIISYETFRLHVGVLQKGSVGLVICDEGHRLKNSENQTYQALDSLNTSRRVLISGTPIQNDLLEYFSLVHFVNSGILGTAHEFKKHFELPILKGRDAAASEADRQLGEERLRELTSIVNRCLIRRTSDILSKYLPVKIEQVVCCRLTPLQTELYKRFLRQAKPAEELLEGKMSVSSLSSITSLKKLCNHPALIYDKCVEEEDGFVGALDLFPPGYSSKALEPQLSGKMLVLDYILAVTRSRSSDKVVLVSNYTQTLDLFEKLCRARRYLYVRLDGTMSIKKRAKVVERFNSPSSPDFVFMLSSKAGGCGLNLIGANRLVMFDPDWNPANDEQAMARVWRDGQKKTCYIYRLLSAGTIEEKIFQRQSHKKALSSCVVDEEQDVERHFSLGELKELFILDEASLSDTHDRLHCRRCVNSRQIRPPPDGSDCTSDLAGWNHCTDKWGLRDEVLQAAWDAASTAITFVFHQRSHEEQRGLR
# N-glyco inh: increase of ERlucT glycosylation luciferase signal, primary screen, N-linked glycosylation inhibitor project, D54 ERlucT cells, luminescence, set 2. D54 ERlucT glycosylation luciferase reporter, 24 h; percent of 100 nM tunicamycin response. reporter increase, % at 12.5 µM. hit rate 0.23% among 360,000;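 active = mean luciferase reporter signal, scaled so untreated is 0 and the glycosylation-blocking control 100, at or above a set limit in every replicate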;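 also: luciferase carries N-glycosylation sites so blocking glycosylation raises the light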
# NSD2 HMT inh: NSD2 histone methyltransferase inhibitors, primary screen, biochemical, AlphaScreen, single concentration, set 2; NSD2 peptide methylation, 120 min; inhibition, % at 12.5 µM; hit rate 0.54% among 310,000; in the data active = inhibition above about 50%
# Casp6 inh: human caspase-6 inhibitors, primary screen, biochemical, VEID-R110 fluorescence, single point, set 2 | P55212 | purified caspase-6, Z-VEID-R110 cleavage fluorescence | inhibition, % at 12.5 µM | hit rate 0.53% among 350,000 | AID 686996, 2013;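 active = mean inhibition across replicates at least about 35%, with every replicate also reaching that limit, limit read from the data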
# RAD52 inh: RAD52 DNA annealing inhibitors, primary screen, biochemical, FRET, single point, set 2; recombinant RAD52 DNA annealing, FRET fluorescence; inhibition, % at 18.7 µM; hit rate 0.46% among 360,000; AID 651710, 2012;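 active = every replicate showing at least 50% inhibition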
# A number is an active result; 0 = inactive; ? = inconclusive; - = no result shown.
SMILES,RAD54 inh,N-glyco inh,NSD2 HMT inh,Casp6 inh,RAD52 inh
O=C(C[C@H]1CC[C@@H]2[C@H](COC[C@@H](O)CN2S(=O)(=O)c2ccccc2)O1)NCc1ccc(-c2ccccc2)cc1,0,-,-,0,75
C[C@@H]1CCCCO[C@H](CN(C)Cc2ccccc2)[C@H](C)CN([C@@H](C)CO)C(=O)c2cc(NC(=O)Nc3ccc(F)cc3)ccc2O1,0,-,-,0,53
CC=Cc1ccc2n(c1=O)C[C@@H]1[C@@H](CO)[C@H](C(=O)NCc3ccc4c(c3)OCO4)[C@H]2N1C(=O)C1CC1 (mixture of isomers),0,-,-,0,54.7
COc1cccc(-c2ccc([C@H]3[C@@H](CO)N4CCCCN(CC5CCOCC5)C[C@@H]34)cc2)c1,0,-,-,0,56
O=C(NCCCN1CCOCC1)c1ccc2c(c1)N(Cc1ccccc1)C(=O)c1ccccc1S2,0,0,0,0,0
NC(=N\N=Cc1ccco1)/C(N)=N/N=Cc1ccco1,0,0,0,61.8,0
O=C(NC1CC1)c1c(O)c2ccccc2[nH]c1=O,0,0,0,45,0
CCOc1ccc2[nH]c(=S)[nH]c2c1,0,0,0,-,-
CCCC(=O)Nc1ccc2c(c1)C(=O)N(C)[C@H]1CC[C@@H](CC(=O)NC3CCCC3)O[C@@H]1CO2,0,-,-,0,0
O=C(O)c1cc(-c2ccc(/C=C3\NC(=O)N(c4ccc(Cl)cc4)C3=O)o2)ccc1Cl,-,0,0,39.5,0
C[C@@H]1CN([C@@H](C)CO)C(=O)c2cc(NC(=O)Nc3ccc(C(F)(F)F)cc3)ccc2O[C@@H]1CN(C)C(=O)Nc1ccc(F)cc1,0,-,-,0,0
COc1cc(OC)c(/C=C2\C(=O)Nc3ccccc32)c(OC)c1,-,-,-,0,0
Cc1cc2cc(C=C(C#N)C#N)c(Cl)nc2cc1C,0,38.0,0,0,0
COc1ccc(NC(=O)Nc2cccc3c2O[C@H](CN(C)Cc2ccc(C(F)(F)F)cc2)[C@@H](C)CN([C@@H](C)CO)C3=O)cc1,0,-,-,0,0
COc1cccc(NC(=O)Nc2ccc3c(c2)C(=O)N(C)C[C@@H](OC)[C@H](C)CN(CC2CC2)[C@@H](C)CO3)c1,0,-,-,0,64
Cc1cc(C)nc(/N=C(\N)Nc2cccc(OCc3ccccc3)c2)n1,0,0,0,0,0
COC(=O)C[C@H]1CC[C@H]2[C@@H](COc3ccc(NC(=O)NCc4ccccc4)cc3C(=O)N2C)O1,-,-,-,0,0
CS(=O)(=O)c1cccc(C(=O)Nc2ccc(-c3nc4ccccc4[nH]3)cc2)c1,0,46.0,0,0,0
COc1ccc(C(C)=O)cc1COc1cccnc1[N+](=O)[O-],0,0,0,0,0
O=C(NC1CCCCC1)N1CC(=O)N2[C@H](C1)[C@@H](c1ccc(-c3ccccc3)cc1)[C@@H]2CO,-,-,-,0,0
NCC[C@@H]1CC[C@@H](NC(=O)C2CCCC2)[C@@H](CO)O1,0,-,-,0,0
CCCCCCCCCCOC(=O)Cn1c(COc2ccccc2C)[n+](C)c2ccccc21,?,0,-,0,83
COc1ccc(/C=N/NC(=O)c2ccccc2O)cc1Cn1cc([N+](=O)[O-])cn1,0,0,0,0,0
Clc1ccc(-c2csc(N3CCCCCC3)n2)cc1,0,0,-,0,0
COc1ccc(NC(=O)N(C)C[C@H]2OCc3ccccc3-c3c(n(C)c4ccccc34)C(=O)N([C@@H](C)CO)C[C@H]2C)cc1,0,-,-,0,0
SMILES,RAD54 inh,N-glyco inh,NSD2 HMT inh,Casp6 inh,RAD52 inh
CC1CCCCN1CCNC(=O)c1ccc2c(c1)N(Cc1cccc(Cl)c1)C(=O)c1ccccc1S2=O (stereo not given),0,0,0,0,0
CO[C@H]1CN(C)C(=O)c2ccc(NC(=O)Nc3cc(Cl)cc(Cl)c3)cc2OC[C@@H](C)NC[C@@H]1C,0,-,-,0,52
Cc1[nH][nH]c(=O)c1C(c1ccc(-c2ccc(Cl)c(Cl)c2)o1)c1c(C)[nH][nH]c1=O,0,46,-,-,-
COc1ccc(N2CCN(C(=O)CCNS(=O)(=O)c3ccc(C)cc3)CC2)cc1,0,0,0,36,0
O=C(N[C@@H]1CC[C@@H](CCNS(=O)(=O)c2ccc(Cl)cc2)O[C@H]1CO)c1cnccn1,0,-,-,0,0
CCC1=NN2C(=N)/C(=C\c3cccn3-c3ccc(Cl)cc3)C(=O)N=C2S1,-,0,0,0,0
COc1ccc(NC(=O)Nc2ccc3c(c2)C(=O)N([C@H](C)CO)C[C@@H](C)[C@@H](CN(C)Cc2ccccc2)OCCCC[C@H](C)O3)cc1,0,-,-,0,51
COc1ccc(S(=O)(=O)N(C)C[C@H]2Oc3c(NS(=O)(=O)c4ccc(C)cc4)cccc3C(=O)N([C@H](C)CO)C[C@@H]2C)cc1,-,-,-,0,-
O=C(c1ccc(=O)oc1)N1CCCc2ccccc21,0,0,92,-,-
O=C(COc1ccc(/C=N/NC(=O)c2cc3ccccc3o2)cc1Br)Nc1ccccc1,0,62,-,-,-
Cn1ncc2c(O/N=C(\N)c3ccc(C(F)(F)F)cc3)ncnc21,0,41,-,0,0
C=C1c2cccc(O)c2C(O)=C2C(=O)[C@]3(O)C(O)=C(C(N)=O)C(=O)[C@@H](N(C)C)[C@@H]3[C@@H](O)[C@H]12,0,0,-,94,0
O=S(=O)(NC[C@@H]1CC[C@@H]2[C@@H](CN2Cc2ccccc2C(F)(F)F)O1)c1ccccc1,-,-,-,0,0
N#Cc1c(SCC(=O)Nc2ccc(C(F)(F)F)cc2)sc2c(O)cc(=O)[nH]c12,0,0,-,41,0
Cc1ccccc1-c1nc(CS(=O)(=O)CC(=O)NCCN2CCCC2)c(C)o1,0,0,-,36,0
CN(C)S(=O)(=O)c1ccc(N2CCCC2)c(C(=O)Nc2nccs2)c1,0,79,0,0,0
COc1ccc(NC(=O)N2C[C@@H]3N[C@H](C2)[C@@H]3c2ccc(-c3ccc(OC)cc3)cc2)cc1,-,-,-,0,68
O=C(O)c1cccc(NC2=C(N3CCOCC3)C(=O)c3ccccc3C2=O)c1,0,0,0,0,0
O=C1C(SCCO)=C(SCCO)C(=O)c2ccccc21,0,0,-,0,0
CC(C)(C)c1ccc(S(=O)(=O)/N=C2\C=C(NS(=O)(=O)c3ccccc3)C(=O)c3ccccc32)cc1,0,0,108.4,49.5,0
O=C(Cn1cncn1)NCCCc1ccccc1,-,0,0,75,0
Cc1noc(C)c1S(=O)(=O)Nc1ccc2c(c1)C(=O)N([C@H](C)CO)C[C@@H](C)[C@@H](CN(C)S(=O)(=O)c1ccc(F)cc1)OCCCC[C@@H](C)O2,0,-,-,0,57
